# Cav3 T inh: Cav3.2 calcium influx blockers – cell-based, Fluo-4 calcium fluorescence, FDSS, MLSMR library, primary screen; Voltage-dependent T-type calcium channel subunit alpha-1H (Homo sapiens), O95180; Cav3.2-expressing cells; hits give low values; B-score at 10 µM; hit rate 4% among 100,000; AID 449739, 2010;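 active means single-dose well whose peak fluorescence ratio is a statistical outlier from its plate by either plate-standardised score or position-corrected B-score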
# CYP2C19 act: human CYP2C19 activators, primary screen, biochemical, luminescence; recombinant CYP2C19, luciferin-H EGE luminescence; hits give high values; 0 = fully inhibited enzyme, 1 = untreated enzyme; Cytochrome P450 2C19 (Homo sapiens), P33261; activation factor at 5 µM; 96,000 tested, under 10 active;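 active means activation factor of at least 2 at 5 µM in the primary screen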;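 further: 0 = wells with 2.5 mM tranylcypromine and 1 = vehicle-only wells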
# PTK2B oligo ant: antagonists of Pyk2 self-association, primary screen, Q293 cells, FERM NanoBiT luminescence, HTS; z-score (the deposit names both 25 µM and 10 µM); hits give low values; AID 1347419, 2020; Protein-tyrosine kinase 2-beta (Homo sapiens), Q14289; hit rate 0.83% among 99,000;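 active means Z-score of -3 or lower, scaled per plate to the spread of control and sample wells; inactive means z-score above -3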;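 further: negative z-score means lost luminescence so less FERM oligomerization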
# CYP2C19 inh: blockers of cytochrome P450 2C19 activity – biochemical, luminescence, ADME assay, primary screen | P33261 | CYP2C19 Supersomes, luciferin-H EGE luminescence, 30 min | inhibition, % at 5 µM | hit rate 21% among 96,000;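 active means CYP2C19 inhibition above a set limit at 5 µM in the primary screen, cut at about 50% in these data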;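 further: plate controls were negative control wells for no effect and 2.5 mM tranylcypromine positive control for full effect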
# CYP2C9 inhib: blockers of cytochrome P450 2C9 activity – biochemical, luminescence, ADME assay, primary screen; AID 777, 2007; inhibition, % at 5 µM; hit rate 20% among 96,000; CYP2C9 Supersomes, luciferin-H conversion; P11712;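 active means blocking of liver enzyme CYP2C9 beyond about 50% at 5 µM, limit read from the data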
# CYP2C9 act: human CYP2C9 activators, primary screen, biochemical, luminescence; recombinant CYP2C9, luciferin-H conversion; hits give high values; factor 1 = untreated enzyme, 0 = blocked; activation factor at 5 µM; hit rate 1.4% among 96,000; AID 1024, 2008;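 active means activation factor of 2 or more for CYP2C9 at a 5 µM dose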;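 further: 0 = sulfaphenazole-blocked wells and 1 = vehicle-only wells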
# An asterisk follows results filed as active; . = no result given. Compounds with a hit are over-represented: about 27% of the library has one in this group of screens.
SMILES,Cav3 T inh,CYP2C19 act,PTK2B oligo ant,CYP2C19 inh,CYP2C9 inhib,CYP2C9 act
COc1ccc(Cn2nnnc2C(CC(C)C)N2CCN(c3ccccc3)CC2)cc1 (centres undefined),-3.64,0.3,-1.36,74.5*,64.9*,0.4
N#Cc1c(N)c(C(=O)c2ccc(Br)cc2)n2c1CCC2,0.176,1,1.01,-2.6,1.5,1
COc1ccc(/C=N\NC(=O)C2=NNC(=O)C2C)cc1 (centres undefined),0.51,1,3.63,4.0,-10.5,1.1
COc1ccc(C(=O)c2ccc(CC#N)s2)cc1,.,0.4,0.74,56.2*,5.7,0.9
CCOC(=O)c1ccc(NC(=O)CSc2nc(SC)ns2)cc1,.,0.5,0.58,54.6*,60.0*,0.4
Cn1cc(Cl)c(C(=O)N2CCN(c3ncccn3)CC2)n1,0.531,.,0.23,.,.,.
O=C(NCCCc1ccccc1)c1ccccc1,-0.588,0.5,-0.33,48.7,12.3,0.9
O=C(CN(C1CCCCC1)S(=O)(=O)c1ccc(Cl)cc1)NCc1ccncc1,-0.114,0.1,-0.92,94.4*,82.5*,0.2
O=C(CSc1nc(-c2ccccc2)c(-c2ccccc2)o1)Nc1nnc(-c2ccccc2)s1,.,0.7,-1.13,34.4,38.1,0.6
CC(=O)CCc1oc2ccc(NC(C)=O)cc2c1-c1ccc(C)o1,-0.431,0.5,-0.54,46.2,21.0,0.8
O=C(c1ccccc1Cl)N1CCN(c2ccccn2)CC1,-0.524,0.2,0.25,81.7*,77.5*,0.2
CS(=O)(=O)N1Cc2ccccc2CC1C(=O)Nc1ccccc1C(N)=O (centres undefined),0.398,0.9,0.33,5.0,9.0,0.9
O=C(Cn1nnc(-c2ccc(Cl)cc2)n1)NCC1CCCCC1,-0.189,0.5,-0.49,45.4,33.3,0.7
CCCCNCc1cccn1-c1ccccc1,0.419,.,-0.18,.,.,.
COc1cccc(-c2nnc3sc(-c4ccc(Cl)cc4)nn23)c1,.,0.6,.,35.7,65.6*,0.3
CCOC(=O)C1CCN(c2c(NC3CCCCCCC3)c(=O)c2=O)CC1,0.0682,0.9,.,8.3,13.4,0.9
Cc1cccc(NC(=O)CCN2C(=O)C3C4C=CC(C4)C3C2=O)n1 (centres undefined),-0.38,0.7,0.38,27.5,-8.5,1.1
O=C(Cc1cccc2ccccc12)N/N=C/c1ccc(F)cc1,-4.04*,0.8,-0.14,16.7,14.1,0.9
Cc1ccc(NC2CC(=O)N(Cc3ccccc3)C2=O)cc1 (centres undefined),0.428,0.3,0.47,67.9*,-45.6,1.5
COc1cc(OC)cc(-c2nnc(SCC(=O)NCc3cccs3)o2)c1,0.0315,0.1,0.52,88.8*,19.8,0.8
CC(C)Nc1nc(Oc2cccc(Cl)c2Cl)cc(C(F)(F)F)n1,.,0.3,0.78,71.4*,29.7,0.7
COc1cccc(NS(=O)(=O)c2c(C)cc(C)cc2C)c1,-1.75,0,-0.47,100.0*,57.5*,0.4
CCn1c(Cn2nnc(-c3ccccc3)n2)nnc1SCc1ccc(Cl)c(Cl)c1,-4.21,0.9,1.19,14.6,38.5,0.6
CCn1c(=S)[nH]c2ccccc21,1.73,0.8,1.73,15.5,-54.8,1.5
CCOc1cc(CNc2ccccc2)cc(Br)c1OCc1ccc(F)cc1,-2.29,0.7,0.37,32.7,51.0*,0.5
SMILES,Cav3 T inh,CYP2C19 act,PTK2B oligo ant,CYP2C19 inh,CYP2C9 inhib,CYP2C9 act
O=C(Nc1ccc(N2CCN(C(=O)c3ccccc3)CC2)cc1)c1ccc2c(c1)OCO2,1.1,0.7,-0.19,29.3,20.4,0.8
COc1cccc2cc(-c3nnc(SCC(=O)NCc4ccccc4)n3C)oc12,-0.407,0.9,-0.52,14.0,28.1,0.7
O=C(CCCCCn1c(SCc2ccncc2)nc2ccccc2c1=O)NCc1ccco1,-2.27,.,-0.08,.,.,.
Cc1ccc2c(C)c(C(=O)N(Cc3cccs3)C3CCS(=O)(=O)C3)oc2c1 (centres undefined),-1.89,0.9,-0.42,11.7,37.0,0.6
COCCOC(=O)c1c(C)oc2ccc(OCc3cc(C(=O)OC)oc3C)cc12,-1.37,0.6,-0.37,43.1,55.6*,0.4
CC(C)C(=O)Nc1cc(=O)[nH]c2ncnn12,-0.0551,1,0.76,-1.8,-4.3,1
COc1ccc(-c2nnn(CC#N)n2)cc1OC,1.04,0.2,1.49,84.2*,61.6*,0.4
Cc1nn(-c2ccc(Cl)c(Cl)c2Cl)c(=O)c2ccccc12,-2.72,0.3,-0.91,71.3*,54.4*,0.5
COc1ccc(S(=O)(=O)Nc2ccc(S(=O)(=O)N3CCCCC3)cc2)cc1,-6.6*,0.8,-3,15.9,80.9*,0.2
COc1cccc(NC2CC(=O)N(CCc3ccccc3)C2=O)c1 (centres undefined),-0.423,0.5,-1.47,49.8,20.9,0.8
Cn1c(CSc2nc3ccccc3s2)nnc1SCC(=O)NCc1cccnc1,0.179,.,0.4,.,.,.
CC1CC(C)CN(C(=O)c2ccc3c(c2)N(Cc2ccccc2)CCS3)C1 (centres undefined),-7.66*,0.7,.,33.9,11.0,0.9
Nc1nc(SCC(=O)N2CCCc3ccccc32)[nH]c(=O)c1-c1ccccc1,0.0022,0.5,3.67,45.8,51.1*,0.5
CCc1ccc(C(=O)CSc2n[nH]c(-c3ccncc3)n2)cc1,0.794,0.1,0.24,86.6*,96.6*,0
COc1ccc(CN2CCN(C(=O)c3cccs3)CC2)c(OC)c1OC,0.026,0.8,-0.45,24.4,-10.0,1.1
CCC(C)NC(=O)C1=C(C)C(=O)OC12CCC(C)CC2 (centres undefined),-0.165,0.2,.,82.3*,39.0,0.6
O=C(NCCC1=CCCCC1)C(=O)NCC(c1ccco1)N1CCN(c2ccc(F)cc2)CC1 (centres undefined),.,.,0.67,.,.,.
CCOC(=O)Cn1c(S(=O)(=O)Cc2ccc(F)cc2)nc(-c2ccccc2)c1-c1ccccc1,-2.42,0.5,-1.33,51.9*,44.4,0.6
CCC(C)Nc1nc(OC)nc(N(C)C#N)n1 (centres undefined),-0.878,0.9,0.5,6.5,-9.6,1.1
O=C(NCCCCc1ccccc1)C1CC(c2cc(C(F)(F)F)cc(C(F)(F)F)c2)=NO1 (centres undefined),-1.63,.,.,.,.,.

# Screening results (PubChem)
